Several values for one entry are separate records, joined by “and”; a condition that tells them apart may be missing. Identical values can stand only once. About 2,000 (36%) of roughly 5,500 compounds were called active. Roughly 18% stayed inconclusive and do not appear here. Rule as the data show it: active = normalized growth mostly below about 0.91 (no sharp cut-off); inconclusive = no clear call, values can overlap the other calls; inactive = mostly above about 0.92. Some of the results follow.
Experiment: chemical genetic growth profiling, strain panel (AID 1159580);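 also: tested at 20 µM; growth read once vehicle control cultures reached saturation at 30 °C; 1 = growth at the plate median or of vehicle wells; lower values mean less growth of the strain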
Details: growth OD

Measured: normalized growth

O=C(CCCN1CCC2(CC1)C(=O)NCN2c1ccccc1)c1ccc(F)cc1
active: S. cerevisiae deletion strains, locus YOR083W, strain WHI5, active compounds read low 0.879
inactive: S. cerevisiae deletion strains, locus YKL009W, strain mrt4, active compounds read low 0.977 | S. cerevisiae deletion strains, locus YKL068W, active compounds read low 0.99 | S. cerevisiae deletion strains, locus YKL085W, strain MDH1 (second series), active compounds read low 0.986 | S. cerevisiae deletion strains, locus YKL085W, strain MDH1, active compounds read low 0.986 | S. cerevisiae deletion strains, locus YKL160W, strain elf1, active compounds read low 0.946 | S. cerevisiae deletion strains, locus YKL190W, strain CNB1, active compounds read low 0.99 | S. cerevisiae deletion strains, locus YKR001C, strain vps1, active compounds read low 0.999 | S. cerevisiae deletion strains, locus YKR026C, strain gcn3, active compounds read low 0.985 | S. cerevisiae deletion strains, locus YKR091W, strain srl3, active compounds read low 0.97 | S. cerevisiae deletion strains, locus YLL001W, strain dnm1, active compounds read low 1.01 | S. cerevisiae deletion strains, locus YLL026W, active compounds read low 0.978 | S. cerevisiae deletion strains, locus YLL041C, strain sdh2, active compounds read low 0.988 | S. cerevisiae deletion strains, locus YLR027C, strain aat2, active compounds read low 0.99 | S. cerevisiae deletion strains, locus YLR039C, strain RIC1, active compounds read low 0.995 | S. cerevisiae deletion strains, locus YLR058C, strain SHM2, active compounds read low 0.975 | S. cerevisiae deletion strains, locus YLR102C, strain apc9, active compounds read low 0.995 | S. cerevisiae deletion strains, locus YLR113W, strain HOG1, active compounds read low 1.01 | S. cerevisiae deletion strains, locus YLR221C, strain rsa3, active compounds read low 1.02 | S. cerevisiae deletion strains, locus YLR258W, strain gsy2, active compounds read low 0.986 | S. cerevisiae deletion strains, locus YLR262C, strain YPT6 (second series), active compounds read low 0.995 | S. cerevisiae deletion strains, locus YLR262C, strain YPT6, active compounds read low 0.955 | S. cerevisiae deletion strains, locus YLR268W, strain sec22, active compounds read low 0.93 | S. cerevisiae deletion strains, locus YLR320W, strain mms22, active compounds read low 0.993 | S. cerevisiae deletion strains, locus YLR330W, strain CHS5, active compounds read low 1 | S. cerevisiae deletion strains, locus YLR342W, strain FKS1 (second series), active compounds read low 1.04 | S. cerevisiae deletion strains, locus YLR342W, strain FKS1, active compounds read low 0.972 | S. cerevisiae deletion strains, locus YLR357W, strain rsc2, active compounds read low 0.953 | S. cerevisiae deletion strains, locus YLR370C, strain arc18, active compounds read low 0.98 | S. cerevisiae deletion strains, locus YLR371W, strain rom2, active compounds read low 0.991 | S. cerevisiae deletion strains, locus YLR384C, strain iki3, active compounds read low 0.982 | S. cerevisiae deletion strains, locus YLR418C, strain cdc73, active compounds read low 0.976 | S. cerevisiae deletion strains, locus YML016C, strain PPZ1, active compounds read low 0.995 | S. cerevisiae deletion strains, locus YML032C, strain rad52, active compounds read low 0.991 | S. cerevisiae deletion strains, locus YML120C, strain ndi1, active compounds read low 0.984 | S. cerevisiae deletion strains, locus YML124C, strain tub3, active compounds read low 0.989 | S. cerevisiae deletion strains, locus YMR058W, strain fet3, active compounds read low 0.987 | S. cerevisiae deletion strains, locus YMR078C, strain ctf18, active compounds read low 0.985 | S. cerevisiae deletion strains, locus YMR125W, strain sto1, active compounds read low 1 | S. cerevisiae deletion strains, locus YMR129W, active compounds read low 0.965 | S. cerevisiae deletion strains, locus YMR205C, strain PFK2, active compounds read low 1.05 | S. cerevisiae deletion strains, locus YMR223W, strain ubp8, active compounds read low 0.992 | S. cerevisiae deletion strains, locus YMR231W, strain pep5, active compounds read low 0.988 | S. cerevisiae deletion strains, locus YMR307W, strain GAS1, active compounds read low 1.08 and 1.02 | S. cerevisiae deletion strains, locus YNL067W, strain RPL9B, active compounds read low 0.985 | S. cerevisiae deletion strains, locus YNL071W, strain lat1, active compounds read low 0.995 | S. cerevisiae deletion strains, locus YNL128W, strain TEP1, active compounds read low 0.989 | S. cerevisiae deletion strains, locus YNL153C, strain GIM3, active compounds read low 0.969 | S. cerevisiae deletion strains, locus YNL175C, strain NOP13, active compounds read low 1.01 | S. cerevisiae deletion strains, locus YNL183C, strain NPR1, active compounds read low 0.934 | S. cerevisiae deletion strains, locus YNL197C, strain WHI3, active compounds read low 1.01 | S. cerevisiae deletion strains, locus YNL209W, strain ssb2, active compounds read low 0.998 | S. cerevisiae deletion strains, locus YNL224C, strain SQS1, active compounds read low 1.01 | S. cerevisiae deletion strains, locus YNL233W, strain BNI4, active compounds read low 0.994 | S. cerevisiae deletion strains, locus YNL248C, strain rpa49, active compounds read low 0.928 | S. cerevisiae deletion strains, locus YNL250W, strain rad50, active compounds read low 0.972 | S. cerevisiae deletion strains, locus YNL271C, strain bni1, active compounds read low 1 | S. cerevisiae deletion strains, locus YNL298W, strain CLA4, active compounds read low 0.999 | S. cerevisiae deletion strains, locus YNL307C, strain MCK1, active compounds read low 0.989 | S. cerevisiae deletion strains, locus YNL322C, strain KRE1 (second series), active compounds read low 0.968 | S. cerevisiae deletion strains, locus YNL322C, strain KRE1, active compounds read low 0.999 | S. cerevisiae deletion strains, locus YNR049C, strain mso1, active compounds read low 0.955 | S. cerevisiae deletion strains, locus YNR052C, strain pop2, active compounds read low 0.999 | S. cerevisiae deletion strains, locus YOL006C, strain TOP1, active compounds read low 0.903 | S. cerevisiae deletion strains, locus YOL012C, strain htz1 1.37 | S. cerevisiae deletion strains, locus YOL147C, strain pex11, active compounds read low 0.999 | S. cerevisiae deletion strains, locus YOR001W, strain rrp6, active compounds read low 0.984 | S. cerevisiae deletion strains, locus YOR061W, strain CKA2, active compounds read low 0.964 | S. cerevisiae deletion strains, locus YOR069W, strain VPS5, active compounds read low 0.999 | S. cerevisiae deletion strains, locus YOR070C, strain gyp1, active compounds read low 0.986 | S. cerevisiae deletion strains, locus YOR080W, strain dia2, active compounds read low 0.96 | S. cerevisiae deletion strains, locus YOR083W, strain WHI5 (second series), active compounds read low 1.03 | S. cerevisiae deletion strains, locus YOR106W, strain vam3, active compounds read low 0.959 | S. cerevisiae deletion strains, locus YOR136W, strain idh2, active compounds read low 0.98 | S. cerevisiae deletion strains, locus YOR144C, strain elg1, active compounds read low 0.994 | S. cerevisiae deletion strains, locus YOR184W, strain ser1, active compounds read low 0.983 | S. cerevisiae deletion strains, locus YOR231W, strain MKK1, active compounds read low 1 | S. cerevisiae deletion strains, locus YOR265W, strain rbl2, active compounds read low 0.956 | S. cerevisiae deletion strains, locus YOR270C, strain vph1, active compounds read low 0.972 | S. cerevisiae deletion strains, locus YOR290C, strain snf2, active compounds read low 0.944 | S. cerevisiae deletion strains, locus YOR316C, strain cot1, active compounds read low 0.986 | S. cerevisiae deletion strains, locus YPL051W, strain arl3, active compounds read low 0.974 | S. cerevisiae deletion strains, locus YPL055C, strain LGE1, active compounds read low 0.909 and 0.983 | S. cerevisiae deletion strains, locus YPL078C, strain atp4, active compounds read low 0.964 | S. cerevisiae deletion strains, locus YPL106C, strain sse1, active compounds read low 0.965 | S. cerevisiae deletion strains, locus YPL240C, strain hsp82, active compounds read low 0.99 | S. cerevisiae deletion strains, locus YPL241C, strain CIN2, active compounds read low 1.01 | S. cerevisiae deletion strains, locus YPL256C, strain CLN2, active compounds read low 1.02 | S. cerevisiae deletion strains, locus YPR119W, strain clb2, active compounds read low 0.987 | S. cerevisiae deletion strains, locus YPR141C, strain kar3, active compounds read low 1 | S. cerevisiae deletion strains, locus YPR163C, strain tif3, active compounds read low 1 | S. cerevisiae deletion strains, locus YPR167C, strain met16, active compounds read low 0.999 | S. cerevisiae deletion strains, strain wtn01, active compounds read low 0.987 | S. cerevisiae strains, strain wild type, active compounds read low 0.99

Reference: PubChem BioAssay AID1159580 (chemical genetic matrix, 2015)
